In PubChem BioAssay AID1460 (National Center for Advancing Translational Sciences (NCATS), 2008):
In all, about 270,000 compounds went through this assay and about 5,800 (2.1%) were called active. Not shown: some 16% with an inconclusive outcome. Calls follow the shape of the dose curve; as a rule, active = well fitted inhibition curve with a large enough effect; inconclusive = small, poorly fitted or top-dose-only effect; inactive = flat fitted curve, though single readings scatter. What follows is part of a selection rich in actives, with near analogues and random picks from the rest. Entries that show only a call come without a potency.

Each compound was assayed against Microtubule-associated protein tau (Homo sapiens) (UniProt P10636) (assay: qHTS for Inhibitors of Tau Fibril Formation, Thioflavin T Binding). Details: recombinant tau K18 P301L, heparin-induced fibrillization, ThT fluorescence; series mostly up to 57.4 µM.
Chain of Microtubule-associated protein tau (Homo sapiens) (P10636 561-689 P618L limits assumed): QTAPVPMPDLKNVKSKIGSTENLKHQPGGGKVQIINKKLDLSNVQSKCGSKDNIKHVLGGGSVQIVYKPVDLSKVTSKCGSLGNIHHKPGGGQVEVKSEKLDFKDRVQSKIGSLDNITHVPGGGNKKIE
Method in brief: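 Fibril formation assay: tau K18 P301L at 15 uM with trace Alexa 594 label, heparin inducer 20 uM, pH 7 sodium acetate buffer, 37 C for 6 hr; endpoint ThT signal.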
Also: nearly all actives have a fitted effect of over 55% in size.
Potency is read from the fitted curve at half-maximal effect.

SMILES | Potency
Cc1oc2cc([N+](=O)[O-])c(O)c([N+](=O)[O-])c2c1C(=O)c1ccc(Br)cc1 | 10 µM (active)
Nc1ncc(S(=O)(=O)Nc2ccc(OC(F)(F)F)cc2)cn1 | inactive
COc1ccc(SCc2cc(=O)c3ccc(C)c(C)c3[nH]2)cc1 | inactive
COc1ccc(/C(O)=C2/C(=O)C(=O)N(c3nc(C)c(C)s3)C2c2ccco2)cc1 (configuration not stated) | inactive
Cc1c(NC(=O)Nc2ccccc2)cccc1[N+](=O)[O-] | inactive
COc1ccc(N2CCN(C3CC(=O)N(c4ccc5c(c4)OCCO5)C3=O)CC2)cc1 (configuration not stated) | inactive
COc1cc(COCC(O)CN2CCN(Cc3ccc4c(c3)OCO4)CC2)cc(OC)c1OC (configuration not stated) | inactive
CC(=O)c1cc2c(cc1N)OCO2 | inactive
CC(=O)c1ccc(NC(=O)CSc2c(C(C)C)cnc3c2c(=O)n(C)c(=O)n3C)cc1 | inactive
CCN1CCN(c2ncc3c(n2)CC(c2ccccc2O)CC3=O)CC1 (configuration not stated) | inactive
CC(=O)Oc1cccc(N2C(=O)CC(Nc3ccc(N4CCOCC4)cc3)C2=O)c1 (configuration not stated) | 15.8 µM (active)
O=C(CSc1ccc([N+](=O)[O-])cn1)Nc1ccc(N2CCOCC2)cc1 | inactive
O=c1c(NCc2cccs2)nccn1-c1ccccc1 | inactive
Cc1nc2nc(SCC(=O)NC3CCC(C)CC3)nn2c(C)c1Cc1ccccc1Cl (configuration not stated) | inactive
O=C(Cc1ccc(Br)cc1)N1CCN(c2ccccn2)CC1 | inactive
CC(=O)c1ccc(NC(=O)CCc2nc(-c3ccc(C)cc3)no2)cc1 | inactive
Oc1ccc2ccccc2c1N=Nc1nccs1 | 7.94 µM (active)
CC(=O)N(C)c1ccc(NC(=O)C(F)(F)F)cc1 | inactive
COc1cccc(NC(=O)c2ccc3c(SCC(=O)O)c4c(nc3c2)CCCC4)c1 | inactive
Cc1c2cnn(-c3ccccc3)c(=O)c2c(C)n1C(C)C(=O)Nc1ccc(Br)cc1F (configuration not stated) | inactive
Cc1ccc(Cl)cc1N1CCN(C(=O)c2cccn3c(=O)c4cc(Cl)ccc4nc23)CC1 | inactive
Cc1cccc(NC(=O)c2sc3nc4c(c(-c5ccco5)c3c2N)CCC4)c1 | 7.94 µM (active)
O=C(Nc1ccc2nccnc2c1)c1ccco1 | inactive
Cc1ccc(-n2[nH]c(C)c(/C=N/N3C(=O)c4cccc5cccc(c45)C3=O)c2=O)cc1 | 22.4 µM (active)
O=C(NCCc1ccccc1)C(=O)NCC(c1ccco1)S(=O)(=O)c1ccccc1 (configuration not stated) | inactive
Cc1cc(C)c(NC(=O)CSc2nc3nccnc3c(=O)n2CCc2c[nH]c3ccccc23)c(C)c1 | inactive
COc1ccc(-c2cc(C3CCN(c4ncccc4[N+](=O)[O-])CC3)[nH]n2)cc1 | 8.91 µM (active)
